From PubChem BioAssay (NCATS)
Inconclusive results are not listed. Where a call stands in place of a potency, no number is given. A number with no mark means an inactive call. Calls of active or inactive are those of the source. The call rests on the fitted dose curve; in most records, active means well fitted curve in the direction sought with a large enough effect; inconclusive means small, poorly fitted or top-dose-only effect, or another doubt; inactive means no such curve, though single readings can be large; an effect the other way counts as inactive or inconclusive.

Tests used:
[1] = qHTS for Inhibitors of Plasmodium falciparum (DD2) proliferation (AID 504314)
Outline: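 Quantitative HTS growth inhibition: SYBR Green I binding to parasite DNA after 72 h drug exposure of infected erythrocytes (0.3% parasitemia, 2.5% hematocrit). Signals normalized per plate to inhibitor and vehicle wells.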

[2] = qHTS for Inhibitors of Plasmodium falciparum (GB4) proliferation (AID 504315); further: nearly all actives have a fitted effect of over 50% in size
Outline: (§1)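 Erythrocytes infected with P. falciparum line (0.3% parasitemia, 2.5% hematocrit final) incubated with compounds 72 h at 37 °C, 5% CO2; SYBR Green lysis buffer added, fluorescence read next day. Normalized to 0.29 uM artemisinin and DMSO.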

[3] = qHTS for Inhibitors of Plasmodium falciparum (7G8) proliferation (AID 504316); further: nearly all actives have a fitted effect of over 65% in size
Outline: as §1

[4] = qHTS for Inhibitors of Plasmodium falciparum (HB3) proliferation (AID 504318); further: nearly all actives have a fitted effect of over 60% in size
Outline: as §1

[5] = qHTS for Inhibitors of Plasmodium falciparum (CP250) proliferation (AID 504320)
Outline: as §1
Potency means the concentration at half of the fitted maximal effect.

SMILES	Potency [1]	Potency [2]	Potency [3]	Potency [4]	Potency [5]
C[C@H]1Cc2c(-c3ccccc3)nc3c(c2CO1)CN(C(=O)C1CCCCC1)CC3	inactive	inactive	inactive	inactive	inactive
COC(=O)C1=C(C)N(Cc2ccccc2)C(=O)N[C@H]1c1ccc(Br)cc1	inactive	inactive	inactive	inactive	inactive
C[C@H]1Cc2c(-c3ccccc3)nc3c(c2CO1)CN(C(=O)c1ccco1)CC3	inactive	inactive	inactive	inactive	inactive
COC(=O)CCC(=O)OC1(C)C(=O)C=C2C=C(C3CC3)N(CCCCO)C=C2C1=O (stereo not given)	inactive	inactive	inactive	inactive	inactive
Cc1ccccc1Nc1oc(-c2ccccc2)nc1-c1ccc(C(F)(F)F)cc1	inactive	inactive	inactive	inactive	inactive
CCN1C(=O)N[C@@H](c2ccco2)C(C(=O)OC)=C1C	inactive	inactive	inactive	inactive	inactive
FC(F)(F)c1cc(NC(=S)NC23CC4CC(CC(C4)C2)C3)cc(C(F)(F)F)c1	753 nM (active)	1070 nM (active)	601 nM (active)	478 nM (active)	849 nM (active)
COCCN1C(=O)N[C@@H](c2ccccc2)[C@H](C(=O)OC)[C@H]1C	inactive	inactive	inactive	inactive	inactive
CCN1C(=O)NC(c2ccc(Br)cc2)C(C(=O)OC)=C1C (stereo not given)	inactive	inactive	inactive	inactive	inactive
COC(=O)CCCC1=CC2=CC(=O)C(C)(OC(=O)c3cccs3)C(=O)C2=CN1c1ccccc1 (stereo not given)	inactive	inactive	inactive	inactive	inactive
CCC(=O)OC1(C)C(=O)C=C2C=C(CCCCNC(=O)OC(C)(C)C)OC=C2C1=O (stereo not given)	inactive	inactive	inactive	inactive	inactive
COC(=O)N[C@H](CC(C)=O)c1ccc(Cl)cc1	inactive	inactive	inactive	inactive	inactive
CC#CCN1c2ccccc2[C@]23C[C@@H](C(=O)OC)N(S(=O)(=O)c4cccs4)C2=NC(C(=O)OC)=C(C(=O)OC)[C@H]13	inactive	inactive	inactive	inactive	inactive
COC/C=C/C1=CC2=CC(=O)C(C)(OC(=O)c3cnc4ccccc4n3)C(=O)C2=CN1C1CCCCC1 (stereo not given)	inactive	inactive	inactive	inactive	inactive
CCCCc1nc2c(c3c1C[C@H](C)OC3)CN(C(=O)Nc1ccc(OC)cc1)CC2	inactive	inactive	inactive	inactive	inactive
CCN1C(=O)N[C@@H](c2ccccc2)C(C(=O)OC)=C1C	inactive	inactive	inactive	inactive	inactive
CCN1C(=O)N[C@@H](CCc2ccccc2)C(C(C)=O)=C1C	inactive	inactive	inactive	inactive	inactive
COC(=O)C1=C(C(=O)OC)[C@@H]2N(C)c3ccccc3[C@@]23C[C@@H](C(=O)OC)N=C3N1	inactive	inactive	inactive	inactive	inactive
CCCCC1=CC2=C(c3ccco3)C(=O)C(C)(OC(=O)c3ccc(OC)cc3)C(=O)C2=CN1c1ccccc1 (stereo not given)	inactive	inactive	inactive	inactive	inactive
CC#CCN1C(=O)N[C@@H](c2ccccc2)C(C(=O)OC)=C1C	inactive	inactive	inactive	inactive	inactive
COC(=O)CCCC1=CC2=C(c3ccccc3)C(=O)C(C)(OC(=O)C3CCCC3)C(=O)C2=CN1C(CO)CO (stereo not given)	inactive	inactive	inactive	inactive	inactive
COCCN1C(=O)N[C@@H](c2ccccc2)[C@@H](C(=O)OC)[C@H]1C	inactive	inactive	inactive	inactive	inactive
COCCN1C(=O)N[C@@H](c2ccco2)C(C(=O)OC)=C1C	inactive	inactive	inactive	inactive	inactive
COC(=O)CCC(=O)OC1(C)C(=O)C2=CN(CCc3ccccn3)C(c3ccc(OC)cc3)=CC2=C(Br)C1=O (stereo not given)	inactive	inactive	inactive	inactive	inactive
COC(=O)C1=C(C)N(CC2CC2)C(=O)N[C@H]1c1ccccc1	inactive	inactive	inactive	inactive	inactive
COC/C=C/C1=CC2=CC(=O)C(C)(OC(=O)c3cnc4ccccc4n3)C(=O)C2=CN1C(CO)CO (stereo not given)	inactive	inactive	inactive	inactive	inactive
CC1(OC(=O)c2ccc(Cl)nc2)C(=O)C=c2cc(-c3ccsc3)ncc2=C1OC(=O)C1CCCC1 (stereo not given)	inactive	inactive	inactive	inactive	inactive
CC(C)C(=O)N[C@@H]1CCCN1C(=O)C=Cc1ccccc1	inactive	inactive	inactive	inactive	inactive
